Records with an inconclusive call do not appear. Entries that show only a call come without a potency. Calls of active or inactive are those of the source. Calls come from the whole dose curve; as a rule, active = well fitted cell-killing curve with a large enough effect; inconclusive = small, poorly fitted or top-dose-only effect; inactive = no such curve, though single readings can be large or run the other way.
Potency is the fitted concentration of half-maximal effect.

A short description of the assay: qHTS of pediatric cancer cell lines to identify multiple opportunities for drug repurposing: Primary screen for Rh41 cells (AID 1347108).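 For activity change, negative = cytotoxic: luminescence drop marks cytotoxic hits.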 Note: nearly all actives have a fitted effect of over 70% in size. The settings on record: Rh41 rhabdomyosarcoma viability, CellTiter-Glo luminescence, 48 h; series mostly up to 46 µM; activity change, negative = cytotoxic: at the top concentration. An excerpt:
Drug repurposing or repositioning has been offered as a strategy for drug development in oncology programs. This approach has special potential for childhood cancers and other rare or orphan diseases, where the expected return on new drug development has been a disincentive to pharmaceuticals. […] In this project we exploit the poly-pharmacology of drugs to discover new indications via phenotypic screening of a panel of 19 well-characterized cell lines derived from solid tumors seen in children and adolescents. The goal is to identify approved drugs with previously unrecognized anticancer properties that has the potential to reveal new mechanisms and biological processes involved in carcinogenesis or drug resistance. We employed a titration-based paradigm (quantitative high-throughput screening or qHTS), where all compounds were tested at multiple concentrations for their effect on cell viability. Concentration-response curves (CRCs) were derived directly from the primary screen, and both potency and efficacy values were used to identify compounds with robust bioactivity profiles. We screened the NIH Chemical Genomics Center (NCGC) Pharmaceutical Collection (NPC) and Mechanism Interrogation Plate (MIPE) small molecule collections of approved and investigational compounds against these cell lines; and measured metabolically active cells after 48 hours of compound treatment as a proxy for cell viability. […] Assay Submitter: Nathalia J. Martinez, National Center for Advancing Translational Sciences, National Institutes of Health, Rockville, MD, USA; email: natalia.martinez@nih.gov Shen, M et al. Quantitative high-throughput phenotypic screening of pediatric cancer cell lines identifies multiple opportunities for drug repurposing. Oncotarget 2017 Dec 19;9(4):4758-4772. PMID 29435139.
The cells were obtained from University of North Carolina (UNC), Pediatric Preclinical Testing Program (PPT), and Coriell Institute (CI). qHTS cell viability assay: Cells were assayed in growth media at a density of 500-1,000 cells/well. Five microliters of cells were dispensed into 1,536-well, white, solid-bottom, TC-treated plates (Greiner Bio One) using a multidrop dispenser and incubated at 37 degrees C, 5% CO2, under a humidified atmosphere for 5 hours. Twenty-three nanoliters of compounds and controls (neutral control DMSO or positive control bortezomib at final concentration of 2.3 µM) were subsequently transferred by Kalypsys pintool. For primary screens, the MIPE collection was tested at 11-point dilutions (final concentrations range from 0.78 nM to 46 µM) and the NPC collection at 8-point dilutions (final concentrations range from 0.59 nM to 46 µM). Compounds tested in follow-up screens were assayed at 11-point dilutions. Cells were incubated for 48 hours, followed by addition of 3 µL of CellTiter-Glo (Promega). After a 15 min incubation at room temperature, samples were analyzed for luminescence intensity using a ViewLux High-throughput CCD imager equipped with clear filters.
A general note: Quantitative high-throughput screening tests each substance at several concentrations.
As to `NS(=O)(=O)c1cc2c(cc1Cl)NCNS2(=O)=O`, the Potency result was “inactive”.

Consider `CC[N+](CC)(CC)CCOc1cccc(OCC[N+](CC)(CC)CC)c1OCC[N+](CC)(CC)CC`, for which the Potency result was “inactive”.

As to `CN(C)CCCN1c2ccccc2CCc2ccc(Cl)cc21`, the “activity change, negative = cytotoxic” value was 0.69% (inactive).

Turning to `CCOC(=O)c1ncn2c1CN(C)C(=O)c1cc(F)ccc1-2`, the Potency result is “inactive”.

As for `CN1CCN(CCCN2c3ccccc3Sc3ccc(Cl)cc32)CC1`, the “activity change, negative = cytotoxic” value is 26.7% (inactive).

For `Cc1ccccc1N1C(=O)c2cc(S(N)(=O)=O)c(Cl)cc2NC1C` (stereo not given), the Potency result is “inactive”.

For `O=C(Nc1ccc([N+](=O)[O-])cc1Cl)c1cc(Cl)ccc1O`, the Potency was 2.35 µM (active).

With `O=C(CCCN1CCC(O)(c2ccc(Cl)cc2)CC1)c1ccc(F)cc1`, the “activity change, negative = cytotoxic” value was -6.93% (inactive).

On to `CN(CCOc1ccc(NS(C)(=O)=O)cc1)CCc1ccc(NS(C)(=O)=O)cc1`, for which the Potency result was “inactive”.

For `Cc1cc(C(C)(C)C)cc(C)c1CC1=NCCN1`, the Potency entry was “inactive”.

Regarding `CCN1CCCC1CNC(=O)c1cc(S(=O)(=O)CC)c(N)cc1OC` (stereo not given), the “activity change, negative = cytotoxic” value was 33% (inactive).

For the molecule `Nc1ccn([C@H]2CC[C@@H](CO)O2)c(=O)n1`, the Potency result was “inactive”.

In the case of `COc1cc2nc(N3CCN(C(=O)c4ccco4)CC3)nc(N)c2cc1OC`, the “activity change, negative = cytotoxic” value was 25.9% [at 16.1 µM] (inactive).

For the molecule `CN1C2CCC1CC(OC(=O)C(CO)c1ccccc1)C2` (stereo not given), the “activity change, negative = cytotoxic” value was 14.5% (inactive).

As to `Cc1cn([C@H]2C[C@H](N=[N+]=[N-])[C@@H](CO)O2)c(=O)[nH]c1=O`, the Potency result is “inactive”.

With `CC(CCc1ccc(O)cc1)NCCc1ccc(O)c(O)c1` (stereo not given), the “activity change, negative = cytotoxic” value was 7.53% (inactive).

Take `O=C(c1ccc(OCCN2CCCCC2)cc1)c1c(-c2ccc(O)cc2)sc2cc(O)ccc12`: the “activity change, negative = cytotoxic” value was 0.986% (inactive).

Consider `Cc1cc(C(C)(C)C)c(O)c(C)c1CC1=NCCN1`, for which the Potency result was “inactive”.

As for `Fc1ccc([C@@H]2CCNC[C@H]2COc2ccc3c(c2)OCO3)cc1`, the Potency result is “inactive”.

Consider `CN1CCN2c3ccccc3Cc3ccccc3C2C1` (stereo not given), for which the “activity change, negative = cytotoxic” value was 4.17% (inactive).

Turning to `CC(C)(Oc1ccc(C2CC2(Cl)Cl)cc1)C(=O)O` (stereo not given), the “activity change, negative = cytotoxic” value is 24.2% (inactive).

For `COc1ccccc1OCC(O)CN1CCN(CC(=O)Nc2c(C)cccc2C)CC1` (stereo not given), the Potency entry was “inactive”.

`CN(C)C(=N)N=C(N)N`: the “activity change, negative = cytotoxic” value was 23.7% (inactive).

Take `NCCS(=O)(=O)O`: the Potency result is “inactive”.

For `O=c1c(-c2ccc(O)cc2)coc2cc(O)cc(O)c12`, the Potency result was “inactive”.

For `C[C@H]1c2cccc(O)c2C(O)=C2C(=O)[C@]3(O)C(O)=C(C(N)=O)C(=O)[C@@H](N(C)C)[C@@H]3[C@@H](O)[C@@H]21`, the Potency entry is “inactive”.

For the molecule `Cn1c(=O)c2[nH]cnc2n(C)c1=O`, the Potency result was “inactive”.

Turning to `O=C(C1CCCCC1)N1CC(=O)N2CCc3ccccc3C2C1` (stereo not given), the Potency result was “inactive”.

Take `NC(CO)C(=O)NNCc1ccc(O)c(O)c1O` (stereo not given): the Potency result was “inactive”.

Consider `O=c1c(O)c(-c2ccc(O)c(O)c2)oc2cc(O)cc(O)c12`, for which the “activity change, negative = cytotoxic” value is -0.389% (inactive).

In the case of `CC(C)(C)C(=O)Oc1ccc(S(=O)(=O)Nc2ccccc2C(=O)NCC(=O)O)cc1`, the Potency entry is “inactive”.

With `CC(C)NCC(O)COc1ccc(CCOCC2CC2)cc1` (stereo not given), the Potency entry was “inactive”.

Turning to `COc1cc2c(c(OC)c1OC)-c1ccc(OC)c(=O)cc1[C@@H](NC(C)=O)CC2`, the Potency was 20.9 µM (active).

For the molecule `CN(Cc1cnc2nc(N)nc(N)c2n1)c1ccc(C(=O)N[C@@H](CCC(=O)O)C(=O)O)cc1`, the Potency entry is “inactive”.

As for `NCCc1cnc[nH]1`, the “activity change, negative = cytotoxic” value was 31.8% (inactive).

Take `CC(C)Cc1ccc(C(C)C(=O)O)cc1` (stereo not given): the Potency entry is “inactive”.

As to `CC#C[C@]1(O)CC[C@H]2[C@@H]3CCC4=CC(=O)CCC4=C3[C@@H](c3ccc(N(C)C)cc3)C[C@@]21C`, the Potency is 0.743 µM (active).

Take `CC(C(=O)O)c1cccc(C(=O)c2ccccc2)c1` (stereo not given): the “activity change, negative = cytotoxic” value is 17.2% (inactive).

Take `Cc1cnc(C(=O)NCCc2ccc(S(=O)(=O)NC(=O)NC3CCCCC3)cc2)cn1`: the Potency result was “inactive”.

On to `CCC1(C)CC(=O)NC1=O` (stereo not given), for which the Potency entry is “inactive”.

Source of the values: PubChem BioAssay (NCATS).
